Assay [1] has as its target human RAR-related Orphan Receptor gamma (RORg), RORC (gene 6097) (UniProt P51449). Put plainly: ATG_RORg_TRANS: Attagene TRANS-FACTORIAL HepG2 Assay for human RAR-related Orphan Receptor gamma (RORg) (AID 2283011; active = hit-call score of the fitted dose curve at least 0.9, where 1 is the maximum). In outline: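 Chimeric RORg-Gal4 transactivation in transfected HepG2; 24 h exposure; RT-PCR/capillary electrophoresis readout of reporter mRNA, DMSO baseline.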

Assay [2] concerns the target Retinoic acid receptor RXR-alpha (Homo sapiens) (UniProt P19793). Briefly: ATG_RXRa_TRANS: Attagene TRANS-FACTORIAL HepG2 Assay for human Retinoid X Receptor alpha (RXRa) (AID 2283012; active = hit-call score of the fitted dose curve at least 0.9, where 1 is the maximum). In outline: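 Measures exogenous chimeric NR-GAL4 activity in transfected HepG2 liver cells after 24 h of dosing. Induced reporter mRNA was detected by RT-PCR with capillary electrophoresis, and gain of signal was analysed against DMSO.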

Assay [3] has as its target human Thyroid Receptor alpha (THRa1), THRA (gene 7067) (UniProt P10827). Put plainly: ATG_THRa1_TRANS: Attagene TRANS-FACTORIAL HepG2 Assay for human Thyroid Receptor alpha (THRa1) (AID 2283014; active = hit-call score of the fitted dose curve at least 0.9, where 1 is the maximum). In short, it runs like this:
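Measured here is mRNA from a GAL4-UAS reporter in transfected HepG2 cells carrying a Gal4-fused receptor, 24 h post-dose. DMSO served as negative control and baseline.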

Read-out in assay [4]: E-selectin (Homo sapiens) (UniProt P16581)
Briefly: BSK_3C_Eselectin: BioMAP Diversity Plus: 3C Assay for Eselectin Biomarker Activity (AID 2283015).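 For outcome: cell surface E-selectin protein quantified by ELISA 24 h after dosing.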 To be noted: primary human endothelial cells (HUVEC); actives raise or lower the signal. In short, it runs like this:
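Endpoint derived by bidirectional fitting against DMSO vehicle; signal is ELISA-detected E-selectin from primary HUVEC at 24 h post-dosing, with parallel SRB staining (0.1% SRB, 560 nm) flagging cytotoxicity.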

Read-out in assay [5]: Interleukin-1 alpha (IL1a), IL1A (gene 3552)
Put plainly: BSK_BE3C_IL1a: BioMAP Diversity Plus: BE3C Assay for Interleukin-1 alpha (IL1a) Biomarker Activity (AID 2283016). Particulars: primary human bronchial epithelial cells; actives raise or lower the signal. In short, it runs like this:
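Signal from IL-1a ELISA, taken 24 h after chemical dosing of human bronchial epithelial cells, is compared with DMSO as baseline using bidirectional curve fitting.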

Read-out in assay [6]: Monocyte Chemoattractant Protein-1 (MCP1), CCL2 (gene 6347)
Briefly: BSK_3C_MCP1: BioMAP Diversity Plus: 3C Assay for Monocyte Chemoattractant Protein-1 (MCP1) Biomarker Activity (AID 2283017). Particulars: primary human endothelial cells (HUVEC); actives raise or lower the signal. In short, it runs like this:
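Using human vascular primary endothelium, researchers measured MCP-1 by ELISA 24 h after treatment, with DMSO serving as negative control for bidirectional fitting.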

Read-out in assay [7]: Monocyte Chemoattractant Protein-1 (MCP1), CCL2 (gene 6347)
Put plainly: BSK_4H_MCP1: BioMAP Diversity Plus: 4H Assay for Monocyte Chemoattractant Protein-1 (MCP1) Biomarker Activity (AID 2283018). To be noted: primary human endothelial cells (HUVEC); actives raise or lower the signal. In outline:
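Endothelial cells from umbilical vein were treated with test chemical, then after 24 h MCP-1 levels were quantified by ELISA; endpoint values came from bidirectional fitting with DMSO as baseline of activity.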

Read-out in assay [8]: Human Leukocyte Antigen - DR isotype (HLADR), HLA-DRA (gene 3122)
Briefly: BSK_3C_HLADR: BioMAP Diversity Plus: 3C Assay for Human Leukocyte Antigen - DR isotype (HLADR) Biomarker Activity (AID 2283019). To be noted: primary human endothelial cells (HUVEC); actives raise or lower the signal. In short, it runs like this: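 Compound added to primary HUVEC cultures, 24 h incubation, then HLA-DR determined by ELISA; endpoint derived by bidirectional fitting relative to DMSO negative control.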

Read-out in assay [9]: Interleukin-8 (IL8), CXCL8 (gene 3576)
Put plainly: BSK_3C_IL8: BioMAP Diversity Plus: 3C Assay for Interleukin-8 (IL8) Biomarker Activity (AID 2283020). To be noted: primary human endothelial cells (HUVEC); actives raise or lower the signal. In outline:
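Endothelial primary cells of human umbilical vein origin are dosed with chemical; after 24 h the IL-8 biomarker is measured by ELISA, and concentration–response is fitted in both directions versus DMSO.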

Read-out in assay [10]: Monokine induced gamma interferon (MIG), CXCL9 (gene 4283)
Put plainly: BSK_3C_MIG: BioMAP Diversity Plus: 3C Assay for Monokine induced gamma interferon (MIG) Biomarker Activity (AID 2283021). Particulars: primary human endothelial cells (HUVEC); actives raise or lower the signal. In short, it runs like this:
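Endothelial primary cells (human umbilical vein) are dosed with test chemical in the 3C system. MIG levels are measured by ELISA at 24 h and fitted in both directions relative to DMSO.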

Assay [11] deals with human Vitamin D Receptor (VDR), VDR (gene 7421) (UniProt P11473). Briefly: ATG_VDR_TRANS: Attagene TRANS-FACTORIAL HepG2 Assay for human Vitamin D Receptor (VDR) (AID 2283022; active = hit-call score of the fitted dose curve at least 0.9, where 1 is the maximum). In short, it runs like this: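 Multiplexed TRANS reporter in HepG2; 24 h treatment; reporter mRNA by RT-PCR plus capillary electrophoresis; upregulation scored relative to DMSO.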
human Vitamin D Receptor (VDR), VDR (gene 7421), sequence (P11473 whole entry, looked up): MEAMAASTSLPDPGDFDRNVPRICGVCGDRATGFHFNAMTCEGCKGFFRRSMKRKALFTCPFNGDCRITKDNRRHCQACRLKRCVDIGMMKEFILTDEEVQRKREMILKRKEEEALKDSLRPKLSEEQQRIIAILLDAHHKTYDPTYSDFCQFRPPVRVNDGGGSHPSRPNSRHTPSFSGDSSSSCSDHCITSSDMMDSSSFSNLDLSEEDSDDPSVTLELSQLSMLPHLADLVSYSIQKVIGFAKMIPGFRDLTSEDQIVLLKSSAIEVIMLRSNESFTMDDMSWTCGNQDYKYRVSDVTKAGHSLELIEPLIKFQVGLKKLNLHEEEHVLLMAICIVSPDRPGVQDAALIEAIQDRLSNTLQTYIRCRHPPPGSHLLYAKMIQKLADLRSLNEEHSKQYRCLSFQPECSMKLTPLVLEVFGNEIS
Assay [12] in a line: BSK_3C_SRB: Viability Assessment in the BioMAP Diversity Plus: 3C Assay (AID 2283023).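 Note: fitted both ways against DMSO so a hit may be signal rise or drop.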 Particulars: primary human endothelial cells (HUVEC). In outline: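 Overt cytotoxicity is gauged in parallel confluent HUVEC cultures by SRB total-protein staining at the time of biomarker measurement, 24 h after dosing. Gain or loss of signal is fitted versus DMSO.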
Read-out in assay [13]: Matrix Metallopeptidase 1 (MMP1), MMP1 (gene 4312)
Put plainly: BSK_BE3C_MMP1: BioMAP Diversity Plus: BE3C Assay for Matrix Metallopeptidase 1 (MMP1) Biomarker Activity (AID 2283024). Particulars: primary human bronchial epithelial cells; actives raise or lower the signal. In short, it runs like this: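 MMP1 signal, measured by ELISA after a 24 h chemical exposure of human primary bronchial epithelial cells, is analysed with bidirectional fitting using DMSO as negative control.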

Assay [14] in a line: BSK_3C_Vis: BioMAP Diversity Plus: 3C Assay for Morphology Visualization (AID 2283025).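 Note: fitted both ways so gain or loss versus DMSO counts.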 Particulars: primary human endothelial cells (HUVEC). In outline: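 Morphology read by light microscopy serves as a background control for the multiplexed 3C assay in human umbilical vein endothelial cells, taken 24 h after dosing, with DMSO as the negative control and bidirectional curve fitting.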

Read-out in assay [15]: Pselectin, SELP (gene 6403)
Put plainly: BSK_4H_Pselectin: BioMAP Diversity Plus: 4H Assay for Pselectin Biomarker Activity (AID 2283026). Particulars: primary human endothelial cells (HUVEC); actives raise or lower the signal. In short, it runs like this: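 Endothelial primary cells (human umbilical vein) are dosed, incubated 24 h, and assayed for surface P-selectin by ELISA; responses in either direction are fitted relative to the DMSO negative control.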

The nature of assay [16]: BSK_BE3C_SRB: Viability Assessment in the BioMAP Diversity Plus: BE3C Assay (AID 2283028). To be noted: primary human bronchial epithelial cells. In outline: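 SRB total-protein staining (0.1%, after TCA fixation) of chemically dosed human bronchial epithelial primary cells at 24 h; DMSO serves as the negative control for bidirectional curve fitting.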
Read-out in assay [17]: Thrombomodulin, THBD (gene 7056)
Briefly: BSK_3C_Thrombomodulin: BioMAP Diversity Plus: 3C Assay for Thrombomodulin Biomarker Activity (AID 2283029). To be noted: primary human endothelial cells (HUVEC); actives raise or lower the signal. In short, it runs like this: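 Endothelial cells from umbilical vein are dosed with test chemical and incubated 24 h. Thrombomodulin is then quantified by ELISA, with DMSO serving as negative control and activity baseline.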

Read-out in assay [18]: Urokinase-type plasminogen activator receptor (uPAR), PLAUR (gene 5329)
Briefly: BSK_4H_uPAR: BioMAP Diversity Plus: 4H Assay for Urokinase-type plasminogen activator receptor (uPAR) Biomarker Activity (AID 2283030). To be noted: primary human endothelial cells (HUVEC); actives raise or lower the signal. In outline: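 Endpoint derived via bidirectional curve fitting against DMSO baseline; readout was ELISA detection of uPAR on umbilical vein endothelial cells at 24 h post-treatment, with SRB-stained parallel cultures assessing cytotoxicity.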

In assay [19] the target is human Retinoid X Receptor beta (RXRb), RXRB (gene 6257) (UniProt P28702). Briefly: ATG_RXRb_TRANS: Attagene TRANS-FACTORIAL HepG2 Assay for human Retinoid X Receptor beta (RXRb) (AID 2283013; active = hit-call score of the fitted dose curve at least 0.9, where 1 is the maximum). In outline:
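Chimeric receptor-Gal4 activity was assessed in transiently transfected human HepG2 cells after 24 h exposure. Transcripts from GAL4-UAS reporters were quantified by fluorescent RT-PCR and capillary electrophoresis, with DMSO as negative control and baseline.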

Inconclusive results are not listed. Calls of active or inactive are those of the source. Rule for the calls, unless noted: active = hit-call score of the fitted dose curve at least 0.9, where 1 is the maximum; inactive = score below 0.9.

human Retinoid X Receptor beta (RXRb), RXRB (gene 6257), sequence (P28702 whole entry, looked up, the tested form may be a part): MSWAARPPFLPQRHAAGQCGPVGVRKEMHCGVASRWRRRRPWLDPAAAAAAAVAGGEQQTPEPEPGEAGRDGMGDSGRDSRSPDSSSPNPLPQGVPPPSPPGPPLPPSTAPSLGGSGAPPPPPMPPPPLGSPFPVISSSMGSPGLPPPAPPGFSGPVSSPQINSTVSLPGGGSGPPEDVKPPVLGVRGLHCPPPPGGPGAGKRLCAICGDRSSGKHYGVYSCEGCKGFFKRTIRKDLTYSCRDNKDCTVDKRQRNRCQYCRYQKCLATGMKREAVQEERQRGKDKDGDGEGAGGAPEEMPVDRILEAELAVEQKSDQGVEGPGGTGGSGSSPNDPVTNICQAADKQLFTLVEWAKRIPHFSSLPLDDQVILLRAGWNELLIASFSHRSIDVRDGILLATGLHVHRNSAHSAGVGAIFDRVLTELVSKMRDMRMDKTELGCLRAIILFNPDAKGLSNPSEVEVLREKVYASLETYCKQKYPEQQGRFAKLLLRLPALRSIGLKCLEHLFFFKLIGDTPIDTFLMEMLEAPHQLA
human Thyroid Receptor alpha (THRa1), THRA (gene 7067), sequence (P10827 whole entry, looked up, the tested form may be a part): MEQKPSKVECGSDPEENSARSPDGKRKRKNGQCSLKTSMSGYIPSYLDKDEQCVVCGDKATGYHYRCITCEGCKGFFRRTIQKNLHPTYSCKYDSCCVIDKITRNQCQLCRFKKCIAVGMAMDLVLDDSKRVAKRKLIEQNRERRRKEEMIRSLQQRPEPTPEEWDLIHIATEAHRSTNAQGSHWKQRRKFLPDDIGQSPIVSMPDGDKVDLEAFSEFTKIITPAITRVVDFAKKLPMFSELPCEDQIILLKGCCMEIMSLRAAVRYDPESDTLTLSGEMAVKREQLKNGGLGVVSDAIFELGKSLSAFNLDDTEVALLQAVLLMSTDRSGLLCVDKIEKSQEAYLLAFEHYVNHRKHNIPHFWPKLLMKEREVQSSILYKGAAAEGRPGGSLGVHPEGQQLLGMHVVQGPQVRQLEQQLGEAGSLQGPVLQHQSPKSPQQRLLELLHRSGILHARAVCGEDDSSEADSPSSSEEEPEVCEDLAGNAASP
Retinoic acid receptor RXR-alpha (Homo sapiens), sequence (P19793 whole entry, looked up, the tested form may be a part): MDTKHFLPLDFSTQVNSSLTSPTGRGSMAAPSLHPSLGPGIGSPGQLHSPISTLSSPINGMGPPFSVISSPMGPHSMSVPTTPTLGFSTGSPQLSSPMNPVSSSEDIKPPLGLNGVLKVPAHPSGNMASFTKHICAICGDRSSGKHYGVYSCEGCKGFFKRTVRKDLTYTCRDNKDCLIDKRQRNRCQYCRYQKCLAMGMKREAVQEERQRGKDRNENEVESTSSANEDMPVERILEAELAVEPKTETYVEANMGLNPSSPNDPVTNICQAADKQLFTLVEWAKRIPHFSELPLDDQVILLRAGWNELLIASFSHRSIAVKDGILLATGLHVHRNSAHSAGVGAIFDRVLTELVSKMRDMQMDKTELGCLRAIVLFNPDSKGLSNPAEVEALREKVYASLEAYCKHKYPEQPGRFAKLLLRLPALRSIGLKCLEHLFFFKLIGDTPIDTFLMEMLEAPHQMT
human RAR-related Orphan Receptor gamma (RORg), RORC (gene 6097), sequence (P51449 whole entry, looked up, the tested form may be a part): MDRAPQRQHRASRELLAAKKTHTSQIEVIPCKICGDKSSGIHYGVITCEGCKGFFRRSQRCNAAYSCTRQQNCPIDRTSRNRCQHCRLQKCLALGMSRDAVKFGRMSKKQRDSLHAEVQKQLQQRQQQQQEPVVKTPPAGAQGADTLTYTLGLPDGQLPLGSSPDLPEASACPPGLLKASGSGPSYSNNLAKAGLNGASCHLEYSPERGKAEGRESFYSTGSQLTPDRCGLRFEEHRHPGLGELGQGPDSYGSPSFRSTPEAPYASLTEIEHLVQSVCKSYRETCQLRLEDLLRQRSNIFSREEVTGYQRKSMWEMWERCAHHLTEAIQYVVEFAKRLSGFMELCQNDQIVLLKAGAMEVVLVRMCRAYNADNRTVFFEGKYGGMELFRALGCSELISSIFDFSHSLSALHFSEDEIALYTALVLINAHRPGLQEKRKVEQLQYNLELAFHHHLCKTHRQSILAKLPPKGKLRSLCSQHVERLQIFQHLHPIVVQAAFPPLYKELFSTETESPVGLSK
E-selectin (Homo sapiens), sequence (P16581 whole entry, looked up): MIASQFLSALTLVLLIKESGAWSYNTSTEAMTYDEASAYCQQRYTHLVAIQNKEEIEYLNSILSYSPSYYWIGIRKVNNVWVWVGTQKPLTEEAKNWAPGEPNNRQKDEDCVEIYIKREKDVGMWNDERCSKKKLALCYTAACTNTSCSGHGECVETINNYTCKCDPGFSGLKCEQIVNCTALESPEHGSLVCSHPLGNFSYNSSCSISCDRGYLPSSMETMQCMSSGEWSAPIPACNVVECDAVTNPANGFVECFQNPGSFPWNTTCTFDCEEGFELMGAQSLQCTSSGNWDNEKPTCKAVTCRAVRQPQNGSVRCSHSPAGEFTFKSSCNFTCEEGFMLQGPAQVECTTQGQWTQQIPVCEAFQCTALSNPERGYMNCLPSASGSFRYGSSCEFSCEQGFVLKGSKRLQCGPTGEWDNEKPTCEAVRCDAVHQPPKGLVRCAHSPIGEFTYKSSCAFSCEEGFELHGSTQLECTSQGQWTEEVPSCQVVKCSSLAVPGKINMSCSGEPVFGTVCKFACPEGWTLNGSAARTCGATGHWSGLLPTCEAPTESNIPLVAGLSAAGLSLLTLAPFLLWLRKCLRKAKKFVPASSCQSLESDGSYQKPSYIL

`[Cu+]`: the compound was classed as inactive in [1], in assay [2] and in assay [3].

As to `Nc1ccn([C@H]2CC[C@@H](CO)O2)c(=O)n1`, the result in [1], in assay [2] and in assay [3] was inactive.

Regarding `O=C1OC2(c3ccc(O)cc3Oc3cc(O)ccc32)c2ccccc21`, the result in assay [1], in assay [2], in [3], in assay [4], in assay [5] and in assay [6] was inactive. For the same compound, the outcome in assay [7], in [10], in assay [11], in assay [12], in assay [13] and in assay [14] was inactive. Further, the outcome in assay [15], in assay [16], in [17] and in assay [18] was inactive. The half-maximal activity concentration (AC50) in assay [8] and in assay [9] was 20 µM (active) in each case.

Turning to `C[C@]12CC[C@@H]3c4ccc(O)cc4CC[C@H]3[C@@H]1CC[C@@H]2O`, the call in assay [1], in assay [2], in assay [19], in assay [3], in assay [5] and in assay [9] was inactive. In addition, the outcome in assay [10], in [13], in [15], in [16] and in assay [17] was inactive. The AC50 is 4.87 µM (active) in [4]; 12.2 µM (active) in [6]; 9.45 µM (active) in [7]; 16.1 µM (active) in [8]; 13.7 µM (active) in assay [14]; 8.9 µM (active) in assay [18].

As for `CN(C)c1ccc(C=O)cc1`, the result in [1], in [2], in assay [19], in [3] and in [11] was inactive.

Take `CC(=O)OC(C)(C)C`: the compound was called inactive in assay [1], in assay [2], in assay [19] and in assay [3].

For `CC(=O)OC(C)(C)C1CC=C(C)CC1` (stereo not given), the result in assay [1], in [2], in [19], in assay [5], in assay [9] and in [10] was inactive. In addition, the result in assay [13], in [16] and in [17] was inactive. Also, the AC50 in [4] was 31 µM (active); in assay [6], 31.3 µM (active); in [7], 29.8 µM (active); in assay [8], 31.3 µM (active); in [12], 31.5 µM (active); in [14], 38.9 µM (active). Moreover, the AC50 in [15] is 31.2 µM (active); in assay [18] it was 30.8 µM (active).

As for `C#C[C@]1(O)CC[C@H]2[C@@H]3CCc4cc(O)ccc4[C@H]3CC[C@@]21C`, the result in assay [1], in [2], in [19], in assay [3], in [5] and in assay [7] was inactive. Moreover, the result in assay [10], in [13], in assay [15], in assay [16] and in assay [17] was inactive. Moreover, the AC50 is 5.36 µM (active) in [4]; 7.15 µM (active) in assay [6]; 6.67 µM (active) in assay [8]; 5.33 µM (active) in [9]; 6.09 µM (active) in assay [12]; 9.8 µM (active) in [14]. The concentration at half-maximal activity (AC50) in assay [18] is 3.93 µM (active).

For the origin of these results see PubChem BioAssay (EPA / NIEHS).
